# According to PubChem BioAssay (EPA / NIEHS):
# Inconclusive results are not listed. More than one record can exist for a structure, and the calls need not agree. Activity calls are given as the source filed them. Rule for the calls: active = hit-call score of the fitted dose curve at least 0.9, where 1 is the maximum; inconclusive = response in the unintended direction; inactive = score below 0.9.
# System: IYD (gene 389434)
# Assay: CCTE_GLTED_hIYD: CCTE's human Iodotyrosine Deiodinase (xIYD) Inhibition Assay, Great Lakes Toxicology and Ecology Division (GLTED) Lab (AID 2284317);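 note: cell-free human IYD enzyme made in baculovirus insect cells; iodide freed from monoiodotyrosine measured by cerium arsenite color change at 420 nm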
# How it was run: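 Human IYD expressed in a baculovirus-insect cell system was incubated 3 h with monoiodotyrosine and test chemical. Released iodide, separated on Dowex columns, was quantified by the Sandell-Kolthoff reaction at 420 nm; plates were normalized to MNT and DMSO/NaOH controls.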
SMILES,outcome,AC50
CCN(CC)C(=O)C(C)Oc1cccc2ccccc12 (stereo unspecified),inactive,–
CC(C)Oc1cccc(NC(=O)c2ccccc2C(F)(F)F)c1,inactive,–
OC(c1ccc(Cl)cc1)(c1ccc(Cl)cc1)C(Cl)(Cl)Cl,–,100 µM (active)
CC(C)NC(=O)N1CC(=O)N(c2cc(Cl)cc(Cl)c2)C1=O,inactive,–
CCC(C)n1c(=O)[nH]c(C)c(Br)c1=O (stereo unspecified),inactive,–

# System: not listed separately
# Assay: CCTE_Mundy_HCI_iCellGluta_NOG_NeuriteLength: CCTE's Neurite Outgrowth Assay in iCellGluta cells for Neurite Length, Mundy Lab (AID 2284318)
# How it was run: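 Automated high-content imaging of betaIII-tubulin (Alexa Fluor-488) and Hoechst-stained cells gave neurite length, normalized to the DMSO baseline.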
SMILES,outcome,AC50
CS(=O)(=O)c1cc(C(F)(F)F)ccc1C(=O)c1cnoc1C1CC1,inactive,–
CS(=O)(=O)c1ccc(C(=O)C2C(=O)CCCC2=O)c([N+](=O)[O-])c1,inactive,–
N#CN=C1SCCN1Cc1ccc(Cl)nc1,inactive,–
CNC(=O)Oc1cccc2ccccc12,inactive,–
CCNC(=O)NC(=O)C(C#N)=NOC,inactive,–
CC(C)(C)C(=O)C(Oc1ccc(Cl)cc1)n1cncn1 (stereo unspecified),inactive,–
CO/N=C(/C1=NOCCO1)c1ccccc1Oc1ncnc(Oc2ccccc2Cl)c1F,–,9.92 µM (active)
CC1(C)C(C=C(Cl)Cl)C1C(=O)OC(C#N)c1cccc(Oc2ccccc2)c1 (stereo unspecified),inactive,–
COP(=S)(OC)SCn1nnc2ccccc2c1=O,–,21.9 µM (active)
Cc1c(COC(=O)[C@@H]2[C@H](/C=C(\Cl)C(F)(F)F)C2(C)C)cccc1-c1ccccc1,–,10.8 µM (active)
O=C(Nc1ccccc1-c1ccc(Cl)cc1)c1cccnc1Cl,inactive,23.7 µM (active)
C=C(C)CN(CC)c1c([N+](=O)[O-])cc(C(F)(F)F)cc1[N+](=O)[O-],–,22.1 µM (active)
COC(=O)N(C(=O)N1CO[C@@]2(C(=O)OC)Cc3cc(Cl)ccc3C2=N1)c1ccc(OC(F)(F)F)cc1,inactive,–
CCSC(=O)N1CCCCCC1,inactive,–
CN/C(=N\[N+](=O)[O-])NCc1cnc(Cl)s1,inactive,–
